# According to PubChem BioAssay (EPA / NIEHS):
# Active and inactive are the calls of the source. How the source made its calls: active means hit-call score of the fitted dose curve at least 0.9, where 1 is the maximum; inactive means score below 0.9.
# Experiment: CCTE_Harrill_HTTr_Viability_MCF7: CCTE's 6-hour Cell Viability Assessment for the High-Throughput Transcriptomics (HTTr) Platform, in MCF-7 cells cultured in DMEM + 10% fetal bovine serum, Harrill Lab (AID 2284010)
# Text: This is a cell-based assay that evaluates cell viability using high content imaging to evaluate membrane integrity using propidium iodide dye exclusion in a 384 well format.One of seven assay components measured from the CCTE_Harrill_HTTr_Viability assay. This was part of a full screening experiment. This is a cell-based assay that evaluates cell viability in MCF-7 cells cultured in DMEM + 10% fetal bovine serum. High content imaging is used to evaluate membrane integrity using propidium iodide dye exclusion. Measurements are taken at 6 hours after chemical dosing in 384-well format.The assay component endpoint CCTE_Harrill_HTTr_Viability_MCF7 was analyzed with bidirectional fitting relation to DMSO as the negative control and baseline of activity. Using a type of viability reporter, gain-of-signal activity can be used to evaluate membrane integrity using propidium iodide dye exclusion to understand changes in cytotoxicity. To generalize the intended target to other relatable targets, this assay endpoint is annotated to cell cycle, where the subfamily is cytotoxicity.
# Chemicals were tested in MCF7 cells in an eight point dilution series with a six hour exposure duration.
SMILES,outcome,AC50
[O-]n1ccccc1=S.[O-]n1ccccc1=S.[Zn+2],inactive,
CCCSc1ccc2nc(NC(=O)OC)[nH]c2c1,inactive,
Cc1ccc(-c2ccccc2)cc1,inactive,
CC1(C)O[C@@H]2[C@@H](CO[C@@]3(COS(N)(=O)=O)OC(C)(C)O[C@@H]23)O1,inactive,
CN(C)CCOc1ccc(/C(=C(/CCCl)c2ccccc2)c2ccccc2)cc1,,68.7 µM (active)
c1ccc2[nH]cnc2c1,inactive,
Brc1ccc(Br)c(Br)c1,inactive,
O=P(O)(O)O,inactive,
C[C@H](CCC(=O)NCC(=O)O)[C@H]1CC[C@H]2[C@@H]3[C@H](O)C[C@@H]4C[C@H](O)CC[C@]4(C)[C@H]3C[C@H](O)[C@]12C,inactive,
CC1(C)COCN1,inactive,
O=C(O)CCCCCCCCC(=O)O,inactive,
COCCc1ccc(OCC(O)CNC(C)C)cc1 (stereo not given),inactive,
COc1ccc(CCN2CCC(Nc3nc4ccccc4n3Cc3ccc(F)cc3)CC2)cc1,,76.2 µM (active)
CC1(C)O[C@@H]2C[C@H]3[C@@H]4CCC5=CC(=O)C=C[C@]5(C)[C@@]4(F)[C@@H](O)C[C@]3(C)[C@]2(C(=O)CO)O1,inactive,
COCCOCCOCCO,inactive,
CC(=O)CC(=O)Nc1ccccc1,inactive,
CCC(C)=O,inactive,
CC1CCC(C(C)C)C(O)C1 (stereo not given),inactive,
C=C(C)[C@@H]1CC=C(C)C(=O)C1,inactive,
OCCc1ccccc1,inactive,

SMILES,outcome,AC50
CC=Cc1ccc(OC)c(OC)c1,inactive,
CC(O)C1CCCCC1 (stereo not given),inactive,
CCc1cc(Cc2cc(CC)cc(C(C)(C)C)c2O)c(O)c(C(C)(C)C)c1,inactive,
CC(C)C[C@H](NC(=O)OCC1c2ccccc2-c2ccccc21)C(=O)O,inactive,
Cc1[nH]c(=O)c(C#N)cc1-c1ccncc1,inactive,
C=CC(C)(O)CCC=C(C)C (stereo not given),inactive,
CC(C)(C)CC(C)(C)c1ccc(OCCOCC[N+](C)(C)Cc2ccccc2)cc1,inactive,
COc1cc([C@@H]2c3cc4c(cc3[C@@H](O[C@@H]3O[C@@H]5CO[C@@H](C)O[C@H]5[C@H](O)[C@H]3O)[C@H]3COC(=O)[C@H]23)OCO4)cc(OC)c1O,inactive,
Nc1ccn([C@H]2CS[C@@H](CO)O2)c(=O)n1,inactive,
O=C1c2ccccc2C(=O)c2c(O)ccc(O)c21,inactive,
Cc1ccc(S(N)(=O)=O)cc1,inactive,
OCc1cccc(Oc2ccccc2)c1,inactive,
O=c1[nH]c(=O)c2cn[nH]c2[nH]1,inactive,
COC(=O)c1ccc(C)cc1C1=NC(C)(C(C)C)C(=O)N1 (stereo not given) (tested in a mixture with another compound),inactive,
CCCCCc1ccco1,inactive,
c1ccc(CCc2ccccc2)cc1,inactive,
COc1ccc(COC(C)=O)cc1,inactive,
CS(=O)(=O)OCCCCOS(C)(=O)=O,inactive,
COC(=O)Nc1ccc(Cl)c(Cl)c1,inactive,
C=CC(=O)OCCCC,inactive,
